# Results taken from PubChem BioAssay (NCI).
# About 79,000 compounds went through this panel and 15% of them were active in at least one assay; those are over-represented in the sample as a whole. A number with no mark means an inactive call. The source made the active and inactive calls. Rule as the data show it: active = growth inhibition above about 70%; inactive = the rest.
# Tests used:
# [1] = NCI Yeast Anticancer Drug Screen. Data for the rad50 strain (AID 155);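 also: 0% = growth of vehicle-only cultures of the same strain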; settings: S. cerevisiae rad50 strain growth inhibition, hits give high values
# Method in brief: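 Readout: growth inhibition relative to vehicle-treated cultures. Compound exposure was carried out in a genetically defined yeast strain deficient in DNA damage repair.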
# [2] = NCI Yeast Anticancer Drug Screen. Data for the mec2-1 strain (AID 157); settings: S. cerevisiae mec2-1 strain, hits give high values
# Method in brief: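 mec2-1 yeast strain, carrying an alteration in DNA damage repair or cell cycle control, was exposed to compounds; growth inhibition was measured relative to vehicle-treated controls.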
# [3] = NCI Yeast Anticancer Drug Screen. Data for the sgs1 mgt1 strain (AID 161);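 also: 0% = growth of cultures given vehicle only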; settings: S. cerevisiae sgs1 mgt1 strain, hits give high values
# Method in brief: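 Percent growth inhibition was derived by comparing compound-exposed mutant yeast with vehicle-exposed cultures. The strain carries alterations in DNA damage repair.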
# [4] = NCI Yeast Anticancer Drug Screen. Data for the cln2 rad14 strain (AID 165);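 also: 0% = growth equal to vehicle treated cultures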; settings: S. cerevisiae cln2 rad14 strain, hits give high values
# Method in brief: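 Yeast carrying cln2 and rad14 alterations (cell cycle control and DNA damage repair) were exposed to compounds. Growth inhibition was measured against vehicle-treated controls.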
# [5] = NCI Yeast Anticancer Drug Screen. Data for the bub3 strain (AID 167); settings: S. cerevisiae bub3 mutant strain, hits give high values
# Method in brief: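 Readout: yeast growth inhibition, expressed relative to vehicle-only wells. The test organism is a mutant strain from a panel with lesions in DNA repair or checkpoint genes.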
# [6] = NCI Yeast Anticancer Drug Screen. Data for the mlh1 rad18 strain (AID 175); settings: S. cerevisiae mlh1 rad18 strain growth inhibition, hits give high values
# Method in brief: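 Growth inhibition of the yeast strain was measured after compound exposure and expressed relative to vehicle-treated controls. The strain carries defined defects in DNA damage repair.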
# [7] = at 5.0 µM (retest, dose inferred, filed as 0.5)
# [8] = at 50.0 µM (retest, dose inferred, filed as 5.0)
Compound,"growth inhibition [1, 7]","growth inhibition [1, 8]",growth inhibition ([1]; at 50.0 µM),"growth inhibition [2, 7]","growth inhibition [2, 8]",growth inhibition ([2]; at 50.0 µM),"growth inhibition [3, 7]","growth inhibition [3, 8]",growth inhibition ([3]; at 50.0 µM),"growth inhibition [4, 7]","growth inhibition [4, 8]",growth inhibition ([4]; at 50.0 µM),"growth inhibition [5, 7]","growth inhibition [5, 8]",growth inhibition ([5]; at 50.0 µM),"growth inhibition [6, 7]","growth inhibition [6, 8]",growth inhibition ([6]; at 50.0 µM)
CCc1cccc(CC)c1NC(=S)N/C=C(\C#N)C(=O)c1ccc2ccccc2c1,7%,14%,44.8%,-2%,6%,38.5%,0%,13%,61.4%,-23%,5%,6.85%,3%,7%,59.1%,-2%,5%,67.2%
Cc1ccc(/[N+]([O-])=C/c2ccccc2)cc1,-2%,-23%,98.2% (active),4%,-17%,99.2% (active),-13%,-2%,95.7% (active),-46%,-25%,52.8%,-12%,13%,99% (active),-27%,-20%,79.2% (active)
CC(C)c1cc(O)c(C(C)(C)C)cc1Cl,-1%,15%,74.5% (active),2%,38%,77.2% (active),-1%,24%,77.3% (active),4%,45%,72.5% (active),-11%,30%,76.6% (active),3%,47%,86.8% (active)
N#CC1C2CCC3(CC2CCN1C(=O)c1ccccc1)OCCO3 (stereo not given),-1%,59%,32.5%,-1%,76% (active),72.2% (active),-6%,60%,43%,-7%,78% (active),71.8% (active),12%,82% (active),82.8% (active),-7%,77% (active),60.9%
O=C(Nc1cccc(Cl)c1)Oc1c(Br)cc(Br)cc1Br,18%,98% (active),99% (active),22%,99% (active),98.7% (active),34%,98% (active),99% (active),-4%,98% (active),94.5% (active),-7%,99% (active),97.1% (active),24%,99% (active),99.4% (active)
Oc1cccc(NCSc2ccc(Cl)cc2)c1,-4%,95% (active),93.3% (active),-3%,95% (active),95.2% (active),-9%,95% (active),96.2% (active),-5%,91% (active),92.5% (active),-3%,93% (active),94.1% (active),-1%,91% (active),94% (active)
COc1ccc(C(CC(=O)c2ccc(C)cc2)Sc2ccccc2N)cc1 (stereo not given),46%,51%,-9.65%,52%,52%,4.5%,-16%,26%,26.5%,44%,40%,-15.2%,36%,17%,27.5%,35%,50%,8.35%
CC1(c2ccc(S(=O)(=O)c3ccccc3)cc2)OC(=O)C=CC1=O (stereo not given),82% (active),100% (active),99.2% (active),92% (active),99% (active),99.5% (active),94% (active),99% (active),99.5% (active),44%,98% (active),99.2% (active),94% (active),99% (active),99.5% (active),97% (active),99% (active),99.5% (active)
CCCCCCCCCCCC[n+]1ccc(C#N)cc1,27%,81% (active),99.2% (active),30%,98% (active),95.9% (active),28%,97% (active),-5.4%,26%,78% (active),84.4% (active),34%,92% (active),47.8%,16%,92% (active),99.5% (active)
CC(=O)Oc1c([N+](=O)[O-])cc(-c2ccccc2)cc1[N+](=O)[O-],18%,99% (active),78.2% (active),20%,100% (active),56.1%,21%,99% (active),66.3%,9%,99% (active),47.5%,21%,99% (active),62.1%,6%,99% (active),84.6% (active)
